Values joined by “and” are separate entries in the source; they are usually repeats but may differ in a detail not shown here. Identical values can stand only once. Out of some 350,000 compounds screened, about 31,000 (8.9%) were called active. Inconclusive results (about 15%) are left out. The call rests on the fitted dose curve; in most records, active means well fitted inhibition curve with a large enough effect; inconclusive means small, poorly fitted or top-dose-only effect; inactive means no such curve, though single readings can be large or run the other way. The entries come from a sample that favours actives as a whole. Some structures have more than one record in an assay (separate samples or runs), and their calls can disagree.
target: Histone-lysine N-methyltransferase EHMT2 (Homo sapiens) (UniProt Q96KQ7); assay: qHTS Assay for Inhibitors of Histone Lysine Methyltransferase G9a; conditions: G9a H3K9 monomethylation, AlphaScreen, 2 h; series mostly up to 59 µM; activity, negative = inhibition: at the top concentration; further: nearly all actives have a fitted effect of over 75% in size
Sequence (Q96KQ7 913-1193 limits assumed): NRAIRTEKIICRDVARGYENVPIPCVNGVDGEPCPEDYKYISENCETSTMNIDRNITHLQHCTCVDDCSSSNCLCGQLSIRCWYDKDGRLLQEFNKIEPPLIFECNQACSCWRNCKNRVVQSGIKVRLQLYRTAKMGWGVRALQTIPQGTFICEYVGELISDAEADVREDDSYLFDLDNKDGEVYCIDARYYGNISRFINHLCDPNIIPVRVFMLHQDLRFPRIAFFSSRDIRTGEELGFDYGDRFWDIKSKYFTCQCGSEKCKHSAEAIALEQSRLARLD
Method in brief: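 Methyltransferase reactions run at room temperature for 2 h (20 nM enzyme, 500 nM biotin-H3K9 peptide, 20 uM SAM) after a 15 min compound preincubation; product detected by AlphaScreen beads and anti-H3K9me1 antibody.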
On the % scale 0 is the no-effect control and ±100 the full control effect; potency means the concentration at half of the fitted maximal effect.

activity, negative = inhibition, inactive:
COc1ccc(C(=O)NC2=NCCS2)c(OC)c1 5.43% [at 12.7 µM]
CC1CN(C(=O)CN2C(=O)NC(C)(c3ccccc3)C2=O)CC(C)O1 (stereo not given) 5.65% [at 2.33 µM]
CCN1CCN(c2ccc([N+](=O)[O-])cc2C(=O)c2ccc(Cl)cc2)CC1 36.3% [at 0.501 µM]
Cc1cccc(C(=O)Nc2nnc(S(=O)(=O)N3CCCCCC3)s2)c1 -0.38% [at 102 µM]
O=C(Nc1ccc(F)cc1)c1cc2c(s1)CCCC2 45% [at 102 µM]
CCOC(=O)c1c(NC(=O)/C(C#N)=C/c2ccccc2)sc2c1CCC2 -0.979%
COc1ccc2cc(S(=O)(=O)Nc3ccccn3)ccc2c1 -6.57% [at 102 µM]
O=C(OCC(=O)c1c[nH]c2ccccc12)c1cccc(O)c1 -89.6% [at 102 µM]
CN1CCN(c2ncc3c(n2)CC(c2ccccc2F)CC3=O)CC1 (stereo not given) -7.44% [at 102 µM]
COc1cc(/C=C2\SC(=O)NC2=O)ccc1OCc1ccc(Cl)nc1 21.1% [at 2.33 µM]
NC(=O)NC(CC(=O)NNC(=O)c1ccccn1)c1ccc(Cl)cc1 (stereo not given) 54.7% [at 12.7 µM]
O=C(Nc1cccc([N+](=O)[O-])c1)Nn1cnnc1 14.3% [at 102 µM]
O=C1N[C@@H](Cc2ccccc2)C(=O)N2[C@H]1C[C@]1(Br)c3ccccc3N(S(=O)(=O)c3ccccc3)[C@H]21 7.4% [at 2.33 µM]
CC(C)c1ccc(NC(=O)COC(=O)c2ccc(CN3CCCC3=O)cc2)cc1 -8.03% [at 12.7 µM]
CC(C)CCN1CCC(C)(NC(=O)c2ccccc2)C1=O (stereo not given) -0.393% [at 0.501 µM]
COC(=O)c1cc(NC2c3ccccc3C(=O)N2c2ccc(Cl)cn2)cc(C(=O)OC)c1 (stereo not given) -10.9%
O=C(CN1CCN(S(=O)(=O)c2cccc(Cl)c2)CC1)N1CCCCC1 6.11% [at 12.7 µM]
Cc1cccc(N2CCN(C(=O)Cn3ncc4c5ccccc5n(C)c4c3=O)CC2C)c1 (stereo not given) 4.42%
COc1cccc2c1cc1c(=O)n(CC(=O)N3CCN(c4cccc(Cl)c4)CC3)nc(C)n12 0.803%
CCc1ccc(NC(=O)N2CCN(c3ccccc3)CC2)cc1 -6.08% [at 102 µM]
O=C(c1ccco1)N1CCN(C(=O)c2cc(-c3ccccc3F)no2)CC1 -5.83% [at 102 µM]
CNc1ccc(-c2nc(-c3ccccc3C)no2)cc1[N+](=O)[O-] -37.9%
COc1cccc(-c2nc(S(=O)(=O)c3ccc(C)cc3)c(NCc3ccccc3)o2)c1 -39.8%
CCC(=O)Nc1ccc2nc(SCC(=O)N3CCc4ccccc43)sc2c1 5.3%
Cc1ccc(S(=O)(=O)N2CCOCC2)cc1C(=O)Nc1ccccc1N1CCCC1 11% [at 0.501 µM]
COc1ccc(C(=O)/C=C/Nc2ccccn2)cc1 11.7% [at 102 µM]
COc1cc(CNCCSc2nnnn2C)ccc1OCc1ccc(Cl)cc1Cl -31.5%
COc1ccccc1N1CC(C(=O)Nc2nnc(SCC(=O)NC(C)C)s2)CC1=O (stereo not given) 14.1% [at 12.7 µM]
COc1ccc(NC(=O)Cn2c(=O)cc(C)c3c(C)nn(-c4cccc(Cl)c4C)c32)cc1OC -1.25%
Cc1cc(Oc2ccc(Cl)cc2)nc(SCC(=O)c2ccccc2)n1 16.6%
COc1ccccc1CNC(=O)c1ccc(NC(=O)N2CC(C)Sc3ccccc32)cc1 (stereo not given) 7.67%
CCOc1cc(-c2cc(-c3ccc(NC(C)=O)cc3)nc(N)c2C#N)ccc1O 11.7%
Cc1ccc(C)c(N2CCN(C(=O)Cc3c(C(=O)O)c(C)cn3C)CC2)c1 7.18%
CCc1nnc2c3ccccc3nc(N3CCN(c4ccc(C)cc4C)CC3)n12 -5.99%
COc1cccc(Cn2cnc3c([N+](=O)[O-])c(C)c(C)cc32)c1 -11.2% [at 102 µM]
CN(C(=O)CC1C(=O)NCCN1Cc1ccc(F)cc1Cl)C1CCCCC1 (stereo not given) 0.263% [at 102 µM]
O=C(CC1(O)C(=O)N(CN2CCOCC2)c2ccccc21)c1ccccc1 (stereo not given) 8.91%
Cc1cc(=O)n2nc(N3CCCC(C(=O)NCc4cccc(Cl)c4)C3)sc2n1 (stereo not given) 14.8% [at 102 µM]
COc1cc([N+](=O)[O-])ccc1NC(=O)COC(=O)CCOc1ccc(C)cc1 0.0833%
CC(CNC(=O)c1ccc(N)cc1)NC(=O)c1ccc(N)cc1 (stereo not given) -4.15% [at 102 µM]
CCOc1ccc(S(=O)(=O)N2CCCCC2)cc1NC(=O)CN1CCCC1c1cccs1 (stereo not given) 19.5% [at 2.33 µM]
C[C@H](NC(=O)c1ccccc1Cl)C(=O)OCC(=O)N1CCN(c2ccccc2)CC1 -0.744% [at 12.7 µM]
CCOC(=O)CSC1=C(C#N)C(c2ccco2)C(C(=O)OCc2ccccc2)=C(C)N1 (stereo not given) -12%
CC(=O)Nc1cccc(NC(=O)c2c(-c3ccccc3)noc2C)c1 10.1% [at 12.7 µM]
Cn1c2cc(B(O)O)sc2c2cnn(Cc3ccccc3F)c(=O)c21 0.244% [at 12.7 µM]
O=C(Nc1ccc(F)cc1F)c1cnn(-c2ccc(F)cc2)c1-n1cccc1 -3.52%
Cc1cc(OCC(=O)NCC2(N(C)C)CCCCC2)cc(C)c1Cl -5.48%
COc1ccc(OCC(=O)N2CCN(C(=O)COc3ccccc3)CC2)cc1 21%
CN(CC(=O)NCC(c1ccccc1)N1CCCC1)S(=O)(=O)c1ccc(Cl)cc1 (stereo not given) -5.36% [at 12.7 µM]
CCCc1nnc(NC(=O)c2cccs2)s1 -0.387% [at 12.7 µM]
Cc1cccc(N2CCN(C(=O)c3oc(=O)c4ccccc4c3-c3ccccc3)CC2)c1C -10.9%
O=C(COC(=O)c1ccc(Oc2ccccc2)cc1)Nc1nnc(-c2ccccc2)o1 17.6% [at 12.7 µM]
COc1cc(OC)c(C(=O)OCC(=O)N2CC(=O)Nc3ccccc32)cc1OC 1.9% [at 102 µM]
Cc1ccc(NC2(C#N)C(=O)Nc3ccccc32)cc1 (stereo not given) -25.6% [at 2.33 µM]
CCc1ccc(C(=O)NNC(=O)C2CCN(c3ncnc4sc(C)c(C)c34)CC2)cc1 -1.98% [at 102 µM]
CCOc1ccc(CCNC(=O)COC(=O)CCS(=O)(=O)c2ccc(C)cc2)cc1OCC -3.67% [at 0.501 µM]
O=C(Nc1cccc(Cl)c1N1CCOCC1)c1cccnc1 49.1% [at 102 µM]
COc1ccc(OC)c(CCNC(=O)CCCn2c(=O)c3cccn3c3cccnc32)c1 -8.79%
CCc1ccccc1N(C)C(=O)C1CCCN(c2ncnc3onc(-c4ccc(F)cc4)c23)C1 (stereo not given) -6.79%
COc1ccc(OC)c(-n2nnc3c(sc4nc(C)c(Br)c(C)c43)c2=O)c1 -25.7%
Cc1ccc(NC(=O)CN2C(=O)C(c3ccc(F)cc3)=NC23CCCCCC3)c(C)c1 26.7%
CC(C)(C)OC(=O)N1CCC(c2c(C(=O)Nc3ccc4c(c3)OCO4)cnn2-c2ccccc2)CC1 -5.36%
N#Cc1c(-c2ccc(Cl)cc2)c2c([nH]c1=S)CCCC2 -10.4%
Clc1ccc(C(Cn2ccnc2)OCc2ccsc2Cl)c(Cl)c1 (stereo not given) -28.9% [at 12.7 µM]
CCc1ccc(-c2nn(-c3ccccc3C)cc2C(=O)N2CCN(C3CCS(=O)(=O)C3)CC2)cc1 (stereo not given) 5.96% [at 12.7 µM]
Cc1ccc2nc(NC(=O)c3nc(SCc4ccccc4F)ncc3Cl)sc2c1 9.95%
Cc1cc(C)nc(SCC(=O)c2ccc(Cl)cc2)n1 4.59% [at 102 µM]
COc1ccc(C(CNC(=O)c2ccc(NS(=O)(=O)c3ccc(F)c(C)c3)cc2)N(C)C)cc1 (stereo not given) -42.1% [at 102 µM]
CCOC(=O)C1CCN(c2ncnc3c2c(-c2ccccc2)cn3-c2cccc(C)c2)CC1 -31.3%
O=C(COC(=O)c1cc(=O)[nH]c2ccccc12)NCc1cccc(Cl)c1 1.96% [at 12.7 µM]
CC(=O)NNc1cc(=O)c2c(=O)n(C)c(=O)n(C)c2[nH]1 23.3%
O=C(Nc1ccc(Br)cc1)c1ccc(Br)c(S(=O)(=O)NCc2ccccc2)c1 -2.54%
CC(C)c1cc(C(=O)N/N=C/C(Br)=C/c2ccccc2)n[nH]1 -9.73% [at 102 µM]
CC(=O)Nc1ccc(SC[C@H](Cc2ccccc2)N2CC[C@@H](C)CCC2=O)cc1 -3.36% [at 0.501 µM]
CCOc1cc(-c2noc(CCCC(=O)NC3CCCCC3)n2)ccc1OC 28.6% [at 102 µM]
O=C(c1cc2ccccc2o1)N1CCN(S(=O)(=O)c2ccc(Cl)s2)CC1 0.973% [at 2.33 µM]

Potency, active:
Cc1cccc(C(=O)NCC(=O)OCC(=O)N2CC3(C)CC2CC(C)(C)C3)c1 (stereo not given) 6.31 µM
Cc1ccc(-c2c3c(=O)n(C)c(=O)n(C)c3cn2-c2ccccc2O)cc1 31.6 µM
O=C(CSc1cccc[n+]1[O-])c1ccc(Cl)cc1 4.47 µM
Oc1ccc(N=Cc2c(O)ccc3ccccc23)cc1 1 µM
CCOC(=O)C(Sc1ncc(C#N)c(N)n1)C(C)C (stereo not given) 39.8 µM
Cc1cc(Cl)ccc1N1C(=O)CC(SCCC(=O)O)C1=O (stereo not given) 10 µM
CC1=NN(c2ccc(Cl)c(C(=O)O)c2)C(=O)/C1=C/c1ccc(-c2ccccc2[N+](=O)[O-])o1 31.6 µM
COc1ccc(C(=O)N(CCN2CCOCC2)CC(=O)NC2CCCC2)cc1OC 50.1 µM
CCOc1cc(/C=C/c2nc3ccccc3c(=O)[nH]2)cc(Br)c1OC 50.1 µM
O=S(=O)(NC(=S)Nc1ccccc1)c1ccc(F)cc1 1.58 µM
OCCCNC(c1ccccc1)c1ccc(O)cc1 (stereo not given) 11.2 µM
C/C(=N\Nc1ccc(S(N)(=O)=O)cc1[N+](=O)[O-])c1cccs1 25.1 µM
C=C(C)C1CC=C(C)/C(=N\NC(=O)CNc2ccccc2OC)C1 (stereo not given) 35.5 µM
COC1=C(N2CCOCC2)C(=O)c2ccccc2C1=O 3.55 µM
NC(=O)C[C@@H]1NC(=O)CNC(=O)c2cc([N+](=O)[O-])cc(I)c2NCCC(C(N)=O)NC1=O (stereo not given in full) 11.2 µM
O=C1/C(=C\c2ccsc2)NC(=S)N1c1ccccc1 50.1 µM
CN1CCN(c2ccc(NC(=O)c3cc(Cl)c4c(c3)OCCO4)cc2)CC1 50.1 µM
Cc1nc2ccccc2c(C)c1C(=O)c1ccc(F)cc1 50.1 µM

Potency, inactive and 44.7 µM (active):
CO/N=C(\C(=O)N[C@@H]1C(=O)N2C(C(=O)O)=C(COC(C)=O)CS[C@H]12)c1csc(N)n1 (stereo in doubt)

From PubChem BioAssay AID504332 (National Center for Advancing Translational Sciences (NCATS), 2011)
